# PKA kinase inh = blocks human protein kinase A activity | P17612 | PKA Kemptide phosphorylation, Kinase-Glo ATP luminescence | inhibition, % at 6 µM | hit rate 0.1% among 65,000;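 active = inhibition above the screen-wide mean inhibition plus 3 SD, cut at about 21% in these data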
# SK-BR-3 tox 24h = SK-BR-3 proliferation inhibitors; viability, % at 10 µM; hit rate 0.47% among 41,000; AID 847; SK-BR-3 viability, CellTiter-Glo ATP luminescence, 24 h; hits give low values;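 active = viability at or below the median of all test compounds minus 3 SD, in both replicates if run twice, cut at about 45% in these data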;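 note: 100% = median untreated cell wells and 0% = median positive control drug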
# ROCK2 blocker = ROCK2 (human) kinase inhibition | O75116 | hit rate 0.35% among 60,000 | inhibition, % at 6 µM | purified ROCK2, Kinase-Glo ATP depletion luminescence | AID 604;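 active = inhibition above the screen-wide mean inhibition plus 3 SD, cut at about 18% in these data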;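 note: plate controls were DMSO wells for no effect and Y-27632 control wells after no-enzyme background subtraction for full effect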
# Cdc25B block = inhibitors of human Cdc25B phosphatase | P30305 | recombinant Cdc25B, OMFP fluorescence Ex485/Em525 | inhibition, %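 (compounds tested at 10 µM final in the well)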 | hit rate 0.1% among 65,000 | AID 368; in the data active = inhibition above about 50%
# Target sequence (P30305 whole entry, looked up): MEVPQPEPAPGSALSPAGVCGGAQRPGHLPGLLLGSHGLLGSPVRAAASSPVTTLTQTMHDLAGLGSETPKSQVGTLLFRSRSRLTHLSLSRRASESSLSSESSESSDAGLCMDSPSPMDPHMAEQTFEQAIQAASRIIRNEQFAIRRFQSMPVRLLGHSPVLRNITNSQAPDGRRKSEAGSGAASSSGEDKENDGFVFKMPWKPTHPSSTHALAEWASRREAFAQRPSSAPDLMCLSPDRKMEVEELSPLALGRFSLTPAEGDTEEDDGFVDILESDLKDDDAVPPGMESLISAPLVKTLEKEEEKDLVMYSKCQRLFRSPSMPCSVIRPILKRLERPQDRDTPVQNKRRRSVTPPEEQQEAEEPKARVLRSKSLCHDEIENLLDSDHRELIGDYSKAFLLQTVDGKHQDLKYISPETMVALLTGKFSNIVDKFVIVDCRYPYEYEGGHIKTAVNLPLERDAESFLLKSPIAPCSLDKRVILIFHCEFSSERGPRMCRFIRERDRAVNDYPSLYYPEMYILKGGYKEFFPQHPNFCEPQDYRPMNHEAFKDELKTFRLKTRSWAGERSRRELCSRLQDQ
# DUSP1 inh = blocks human MKP-1 phosphatase activity. P28562. recombinant MKP-1, OMFP hydrolysis fluorescence. inhibition, %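 (compounds tested at a single concentration somewhere between 10 and 100 µM)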. hit rate 0.15% among 65,000. AID 374;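 active = inhibition above about 50%, limit read from the data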;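 note: 0% = DMSO max control wells and 100% = wells with enzyme stopped by NaOH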
# Hsp90 inh = displaces geldanamycin probe from tumor Hsp90 | P07900 | NCI-N417 lysate Hsp90, Cy3B-geldanamycin FP displacement | inhibition, % at 30 µM | hit rate 0.35% among 64,000 | AID 429;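 active = inhibition above 50%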;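 note: 0% = tracer plus lysate wells and 100% = tracer alone without lysate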
# Active calls of the source: *; x = no result given. In the library only some 0.99% were active in any assay of this set; here they are far more common.
SMILES,PKA kinase inh,SK-BR-3 tox 24h,ROCK2 blocker,Cdc25B block,DUSP1 inh,Hsp90 inh
Cn1c(C(=O)N2CCCC(C(=O)N3CCN(C(=O)c4ccco4)CC3)C2)cc2sccc21 (stereo not given),-7,x,84*,-6,6,-1
CCOC(=O)C(CC)n1cnc2sc3c(c2c1=O)CCC3 (stereo not given),-2,110,3,84*,-24,2
CCN1C(=O)N(CC)C(O)(c2ccccc2)C1(O)c1ccccc1 (stereo not given),-7,93,34*,-8,8,1
O=C1CCC(=O)N1CN(Cc1ccco1)CN1C(=O)CCC1=O,-7,95,-2,4,-8,-5
COC1=C(OC)C(=O)c2ccccc2C1=O,x,x,x,x,x,93*
O=C(Nc1ccccc1)N1CCN(c2nc3ccccc3s2)CC1,0,64,-7,1,2,2
N#CC(C#N)=C(N)/C(C#N)=C/c1ccc(O)cc1,x,x,x,x,x,-6
CCN(CC)c1ccc2cc(-c3nc4ccccc4n3C)c(=O)oc2c1,0,x,0,-2,10,-1
O=C1c2ccccc2C(=O)N1CCn1c(=O)oc2ccccc21,8,96,4,0,5,2
CC(=O)NC1(c2cccc(F)c2)CCN(C(=O)Nc2ccc(C#N)cc2)CC1,2,x,x,-3,16,-5
Cc1c(CCC#N)c(N2CCN(C3CCCCC3)CC2)n2c(nc3ccccc32)c1C#N,3,6.0*,4,24,-3,-2
O=C1CCC(C(=O)NC2(C(=O)NC3CCCCC3)CCCCC2)N1 (stereo not given),5,28*,x,-9,8,x
NC1CONC1=O (stereo not given),x,x,x,x,x,-1
CCCC(C)N(CC)CCNc1cc(OC)cc2cccnc12 (stereo not given),x,x,x,x,x,46
CCN(CC)c1ccc2cc(-c3nc4ccccc4[nH]3)c(=O)oc2c1,-1,42*,1,-1,3,-8
CC1CN(c2nc3c(c(=O)[nH]c(=O)n3C)n2Cc2ccccc2F)CC(C)O1 (stereo not given),-6,104,x,4,-5,x
Cc1cc2c(ccc3[nH]onc32)n1,29*,106,18*,-5,-16,-6
O=C1CC(N2CCN(CCc3ccccn3)CC2)C(=O)N1c1ccc(Cl)cc1 (stereo not given),-8,x,-4,59*,12,-1
N#C/C(=C\c1ccc(O)c(O)c1)C(=O)Nc1ccccc1,x,x,x,x,x,83*
C[C@H](Cc1ccc(O)c(O)c1)[C@@H](C)Cc1ccc(O)c(O)c1,x,x,x,x,x,98*
COc1ccc(Br)cc1C1NC(=O)c2c(sc3c2CCN(C)C3)N1 (stereo not given),-12,43*,-1,-9,11,0
COC(=O)Cn1cnc2c(nnn2-c2cccc(Cl)c2)c1=O,8,x,6,-21,5,-6
CCS(=O)(=O)NCc1ccc2[nH]c3c(c2c1)CCCC3,-1,x,-2,11,10,71*
COc1cc(C2c3c(n[nH]c3C)C(=O)N2c2ccc(Br)cc2)ccc1O (stereo not given),6,92,7,-5,-3,2
O=C(CSc1nnc(NC(=O)C2CCC2)s1)Nc1ccc(N2CCOCC2)cc1,7,x,5,-2,0,-1
SMILES,PKA kinase inh,SK-BR-3 tox 24h,ROCK2 blocker,Cdc25B block,DUSP1 inh,Hsp90 inh
COC(=O)c1ccccc1NC(=O)Cn1cc(Br)cn1,8,84,5,-1,5,-4
Cc1nc2c(C)cccn2c1/C(O)=C1\C(=O)C(=O)N(CCN(C)C)C1c1ccncc1 (stereo not given),1,93,4,56*,-10,-4
CCCS(=O)(=O)N1CCN(C(=O)c2cccc(OC)c2)CC1,6,98,x,20,13,x
COc1cc(NCCCN(CC(C)C)CC(C)C)c2ncccc2c1Cl,x,x,x,x,x,10
Clc1ccccc1-c1nnc2sc(-c3ccncc3)nn12,11,x,23*,-4,-1,-7
CC(=O)CCc1c(C)[nH]c2ccccc2c1=O,-3,x,2,-5,7,82*
O=C(O)CN(Cc1ccccc1)S(=O)(=O)c1ccc(F)cc1,7,93,3,3,8,-2
O=C(CCn1c(=O)[nH]c2ccccc2c1=O)Nc1ccccc1,6,x,4,102*,11,0
COc1cc(OC)cc(-n2nc(C(=O)NCCCN3CCOCC3)c3ccccc3c2=O)c1,-2,x,1,76*,-3,-1
Cc1nc(NCCCn2ccnc2)c2ccccc2n1,3,x,0,-4,7,-3
C=CC[C@H](N)C(=O)O,x,x,x,x,x,-3
COc1ccccc1-c1cc(C(F)(F)F)nc(S(=O)(=O)CCCC(=O)N2CCCCC2C)n1 (stereo not given),0,38*,-2,-10,16,1
COc1cc(N)c2ncccc2c1,x,x,x,x,x,17
Cn1cc(S(=O)(=O)Cc2ccc(F)cc2)c2ccccc21,8,x,3,-7,0,-3
CCCCCCCCCCCCC/C=C/C(O)C(N)CO (stereo not given),x,x,x,x,x,3
Cc1c(N=CC=Nc2c(C)n(C)n(-c3ccccc3)c2=O)c(=O)n(-c2ccccc2)n1C,-2,x,0,1,6,-3
CCc1nnc(NC=C2C(=O)OC(C)(C)OC2=O)s1,4,97,5,-19,-12,2
Cc1c(C(=O)N2CCCCC2)sc(N)c1C#N,-2,104,26*,-6,5,2
Cc1ccc2nc(C)cc(OCC(=O)O)c2c1,-4,123,-2,-5,7,-1
Cn1c(CSc2ncccn2)nnc1SCC(=O)N1CCCc2ccccc21,9,24*,0,-11,7,1
O=C(Nc1ccc(F)cc1)N1CCN(c2nc3ccccc3s2)CC1,9,41*,6,-12,-7,0
CC(C)OC(=O)CSc1nc2ccccc2s1,11,86,12,-2,-14,93*
Cc1ccc(S(=O)(=O)NC2(C(F)(F)F)C(=O)Nc3c2c(=O)n(C)c(=O)n3C)cc1 (stereo not given),8,80,8,-7,-1,-1
COc1ccccc1CNCCCCCCNCCCCCCCCNCCCCCCNCc1ccccc1OC,x,x,x,x,x,-3
Cc1ccc(NC(=O)CC2SCCNC2=O)cc1Cl (stereo not given),4,95,9,-1,-20,54*

# Compound activity from PubChem.
